Here are results for 33 compounds from PubChem BioAssay (EPA / NIEHS).

“And” between values parts separate entries of the source, which are not always exact repeats. Equal entries are not always repeated. The source made the active and inactive calls. The calls were made as follows: active = hit-call score of the fitted dose curve at least 0.9, where 1 is the maximum; inactive = score below 0.9.

Read-out in the first experiment: not listed separately
Kind of experiment: BSK_LPS_SRB: Viability Assessment in the BioMAP Diversity Plus: LPS Assay (AID 2283079).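 Also: total protein by sulforhodamine B absorbance as a cytotoxicity measure; measured one day after compound addition; fitted in both directions against DMSO so loss or gain of signal counts.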 Particulars: primary human HUVEC with PBMC. The method in brief: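 SRB viability endpoint: cells fixed with 10% TCA, stained with 0.1% SRB, read at 560 nm, 24 h post-dose. HUVEC/PBMC co-culture; signal change in either direction scored relative to DMSO.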
With `CN(C(=O)C(F)(F)C(F)(F)C(F)(F)F)[Si](C)(C)C`, the result was inactive.
Regarding `C=C(C)C(=O)OCC(F)(F)C(F)(F)C(F)(F)C(F)F`, the result was inactive.
Consider `NC(=O)C(F)(F)C(F)(F)C(F)(F)C(F)(F)C(N)=O`, for which the outcome was inactive.
On the same count and under the same terms, with `O=C(O)C(F)(F)C(F)(F)C(F)(F)OC(F)(F)F` the entry was “inactive”; with `FC(F)(F)C(F)(F)C(F)(F)CC1CO1` (stereo unspecified), “inactive”.
Consider `FC(F)(F)C(F)(F)C(F)(F)C(F)(F)C(F)(F)C(F)(F)CC[Si](Cl)(Cl)Cl`, for which the result was inactive.
Take `NC(=O)C(F)(F)C(F)(F)C(F)(F)C(F)F`: the outcome was inactive.
For `OCCCCC(F)(F)C(F)(F)C(F)(F)C(F)(F)F`, the outcome was inactive.
On to `OCC(F)(F)C(F)(F)C(F)(F)C(F)(F)C(F)(F)C(F)(F)CO`, for which the result was inactive.
As to `C=CC(=O)OCCC(F)(F)C(F)(F)C(F)(F)C(F)(F)F`, the result was inactive.
Turning to `O=S(=O)(O)CCC(F)(F)C(F)(F)C(F)(F)C(F)(F)F`, the result was inactive.
With `O=C(O)C(F)(F)C(F)(F)C(F)(F)C(=O)O`, the result was inactive.
On to `NC(O)(C(F)(F)F)C(F)(F)F`, for which the outcome was inactive.
By AC50 is commonly meant the midpoint of the concentration-response curve, whichever way the signal moves. For the compound `OCCCC(F)(F)C(F)(F)C(F)(F)C(F)(F)C(F)(F)C(F)(F)C(F)(F)C(F)(F)F`, the AC50 was 41.5 µM (active) and 45.7 µM (active).
In the case of `O=C(O)C(F)(F)OC(F)(F)C(F)(F)OC(F)(F)C(F)(F)OC(F)(F)F`, the outcome was inactive.
On to `O=C(O)CCC(F)(F)C(F)(F)C(F)(F)F`, for which the outcome was inactive.
The same measure, in the same setting: with `OCC(O)CC(F)(F)C(F)(F)C(F)(F)C(F)(F)C(F)(F)C(F)(F)C(F)(F)C(F)(F)F` (stereo unspecified) the entry was “inactive”.
Turning to `NC(=O)C(F)(F)C(F)(F)C(F)(F)F`, the result was inactive.
With `O=S(=O)(Cl)C(F)(F)C(F)(F)C(F)(F)C(F)(F)C(F)(F)C(F)(F)C(F)(F)C(F)(F)F`, the result was inactive.
For the compound `NCC(F)(F)C(F)(F)C(F)(F)C(F)(F)C(F)(F)C(F)(F)F`, the result was inactive.
Consider `COC(F)(C(F)F)C(F)(F)F` (stereo unspecified), for which the outcome was inactive.
Regarding `OCC(O)CC(F)(F)C(F)(F)C(F)(F)C(F)(F)F` (stereo unspecified), the outcome was inactive.
Regarding `C[Si](Cl)(Cl)CCC(F)(F)C(F)(F)C(F)(F)C(F)(F)C(F)(F)C(F)(F)F`, the outcome was inactive.
With `CO[Si](C)(CCC(F)(F)C(F)(F)C(F)(F)C(F)(F)C(F)(F)C(F)(F)F)OC`, the result was inactive.
On to `O=S(=O)(O)CCC(F)(F)C(F)(F)C(F)(F)C(F)(F)C(F)(F)C(F)(F)C(F)(F)C(F)(F)F`, for which the result was inactive.
On to `C=CC(=O)OCC(F)(F)C(F)(F)C(F)(F)COC(=O)C=C`, for which the AC50 was 48.6 µM (active) and 47.4 µM (active).
In the case of `O=C(O)C(F)(F)C(F)(F)C(F)(F)C(F)(F)C(F)(F)C(F)(F)C(F)F`, the result was inactive.
Take `CCN=C1C=CC(=C(c2ccc(N(CC)CC)cc2)c2ccc(N(CC)CC)cc2)c2ccccc21`: the AC50 was 2.39 µM (active) and 2.33 µM (active).
Consider `OCC(F)(F)C(F)(F)C(F)(F)CO`, for which the outcome was inactive.
As for `CCOC(=O)CC(=O)C(F)(F)C(F)(F)F`, the result was inactive.
Take `NC(=O)C(F)(F)C(F)(F)C(F)(F)C(F)(F)C(F)(F)C(F)(F)C(F)(F)F`: the outcome was inactive.
On the same count and under the same terms, with `OC(O)C(F)(F)C(F)(F)F` the entry was “inactive”.
In the case of `O=C(Cl)C(F)(F)C(F)(F)C(F)(F)C(F)(F)C(F)(F)C(F)(F)C(F)(F)F`, the outcome was inactive.

Read-out in another experiment: Interleukin-1 alpha (IL1a), IL1A (gene 3552)
Description: BSK_LPS_IL1a: BioMAP Diversity Plus: LPS Assay for Interleukin-1 alpha (IL1a) Biomarker Activity (AID 2283080). As to conditions: primary human HUVEC with PBMC; actives raise or lower the signal. The method in brief: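 Readout is IL-1a level by ELISA, 24 h post-dose, fitted as gain or loss relative to DMSO. System: LPS-activated human primary co-culture of vascular endothelium and peripheral blood mononuclear cells, with parallel SRB total-protein cytotoxicity.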
Take `CN(C(=O)C(F)(F)C(F)(F)C(F)(F)F)[Si](C)(C)C`: the result was inactive.
Regarding `C=C(C)C(=O)OCC(F)(F)C(F)(F)C(F)(F)C(F)F`, the result was inactive.
As for `NC(=O)C(F)(F)C(F)(F)C(F)(F)C(F)(F)C(N)=O`, the outcome was inactive.
Consider `O=C(O)C(F)(F)C(F)(F)C(F)(F)OC(F)(F)F`, for which the result was inactive.
Same read-out and setting: with `FC(F)(F)C(F)(F)C(F)(F)CC1CO1` (stereo unspecified) the entry was “inactive”; with `FC(F)(F)C(F)(F)C(F)(F)C(F)(F)C(F)(F)C(F)(F)CC[Si](Cl)(Cl)Cl`, “inactive”; with `NC(=O)C(F)(F)C(F)(F)C(F)(F)C(F)F`, “inactive”.
For `OCCCCC(F)(F)C(F)(F)C(F)(F)C(F)(F)F`, the result was inactive.
Regarding `OCC(F)(F)C(F)(F)C(F)(F)C(F)(F)C(F)(F)C(F)(F)CO`, the outcome was inactive.
In the case of `C=CC(=O)OCCC(F)(F)C(F)(F)C(F)(F)C(F)(F)F`, the outcome was inactive.
For `O=S(=O)(O)CCC(F)(F)C(F)(F)C(F)(F)C(F)(F)F`, the result was inactive.
Turning to `O=C(O)C(F)(F)C(F)(F)C(F)(F)C(=O)O`, the result was inactive.
Consider `NC(O)(C(F)(F)F)C(F)(F)F`, for which the result was inactive.
Turning to `OCCCC(F)(F)C(F)(F)C(F)(F)C(F)(F)C(F)(F)C(F)(F)C(F)(F)C(F)(F)F`, the AC50 was 30 µM (active) and 6.25 µM (active).
For the compound `O=C(O)C(F)(F)OC(F)(F)C(F)(F)OC(F)(F)C(F)(F)OC(F)(F)F`, the outcome was inactive.
With `O=C(O)CCC(F)(F)C(F)(F)C(F)(F)F`, the outcome was inactive.
Consider `OCC(O)CC(F)(F)C(F)(F)C(F)(F)C(F)(F)C(F)(F)C(F)(F)C(F)(F)C(F)(F)F` (stereo unspecified), for which the result was inactive.
Regarding `NC(=O)C(F)(F)C(F)(F)C(F)(F)F`, the outcome was inactive.
As to `O=S(=O)(Cl)C(F)(F)C(F)(F)C(F)(F)C(F)(F)C(F)(F)C(F)(F)C(F)(F)C(F)(F)F`, the result was inactive.
Consider `NCC(F)(F)C(F)(F)C(F)(F)C(F)(F)C(F)(F)C(F)(F)F`, for which the result was inactive.
Regarding `COC(F)(C(F)F)C(F)(F)F` (stereo unspecified), the result was inactive.
For the compound `OCC(O)CC(F)(F)C(F)(F)C(F)(F)C(F)(F)F` (stereo unspecified), the result was inactive.
For the compound `C[Si](Cl)(Cl)CCC(F)(F)C(F)(F)C(F)(F)C(F)(F)C(F)(F)C(F)(F)F`, the result was inactive.
As to `CO[Si](C)(CCC(F)(F)C(F)(F)C(F)(F)C(F)(F)C(F)(F)C(F)(F)F)OC`, the outcome was inactive.
Take `O=S(=O)(O)CCC(F)(F)C(F)(F)C(F)(F)C(F)(F)C(F)(F)C(F)(F)C(F)(F)C(F)(F)F`: the AC50 was 47.3 µM (active) and 44.8 µM (active).
In the case of `C=CC(=O)OCC(F)(F)C(F)(F)C(F)(F)COC(=O)C=C`, the AC50 is 15.5 µM (active) and 12.1 µM (active).
Regarding `O=C(O)C(F)(F)C(F)(F)C(F)(F)C(F)(F)C(F)(F)C(F)(F)C(F)F`, the outcome was inactive.
Take `CCN=C1C=CC(=C(c2ccc(N(CC)CC)cc2)c2ccc(N(CC)CC)cc2)c2ccccc21`: the AC50 was 2.54 µM (active) and 1.43 µM (active).
With `OCC(F)(F)C(F)(F)C(F)(F)CO`, the result was inactive.
For the compound `CCOC(=O)CC(=O)C(F)(F)C(F)(F)F`, the result was inactive.
For the compound `NC(=O)C(F)(F)C(F)(F)C(F)(F)C(F)(F)C(F)(F)C(F)(F)C(F)(F)F`, the result was inactive.
On to `OC(O)C(F)(F)C(F)(F)F`, for which the outcome was inactive.
Consider `O=C(Cl)C(F)(F)C(F)(F)C(F)(F)C(F)(F)C(F)(F)C(F)(F)C(F)(F)F`, for which the result was inactive.
